Test results reported in PubChem BioAssay (EPA / NIEHS).
Calls of active or inactive are those of the source. Rule for the calls: active = hit-call score of the fitted dose curve at least 0.9, where 1 is the maximum; inactive = score below 0.9.

Columns and labels:
[1] = ATG_GRE_CIS: Attagene CIS-FACTORIAL HepG2 Assay for human Glucocorticoid Response Elements (GRE) (AID 2282947); details: HepG2 GRE cis-reporter, Attagene multiplex mRNA; actives raise or lower the signal
In short: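 Multiplexed cis-reporter mRNA induction, HepG2, 24 h post-dose. RT-PCR, FAM-labelled, HpaI-digested amplicons by CE. Bidirectional fit vs DMSO.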

[2] = ATG_ISRE_CIS: Attagene CIS-FACTORIAL HepG2 Assay for human Interferon Regulatory Factor 1 (IRF1) binding to an Interferon-Stimulated Response Element (ISRE) (AID 2282948); details: HepG2 ISRE cis-reporter (Attagene), mRNA transcription readout; actives raise or lower the signal
In short: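 Read-out: fluorescent RT-PCR products resolved by capillary electrophoresis, reporting endogenous transcription factor activity via ISRE-driven reporter mRNA in transfected HepG2 cells dosed for 24 h; gain or loss fitted relative to DMSO.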

[3] = ATG_M_32_CIS: Attagene CIS-FACTORIAL HepG2 Assay for M32 Transcription Factor (Internal Marker) (AID 2282949); details: HepG2 Attagene cis-factorial M32 reporter, mRNA; actives raise or lower the signal;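 note: background control marker of the multiplexed CIS panel rather than a real target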
In short: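 Transient MRTU transfection of HepG2; 24 h compound treatment; TriZol RNA, oligo(dT) RT, reporter PCR, 6-FAM primer extension, HpaI cut, CE. Gain/loss of signal vs DMSO.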

[4] = ATG_M_06_CIS: Attagene CIS-FACTORIAL HepG2 Assay for M06 Transcription Factor (Internal Marker) (AID 2282950); details: HepG2 Attagene CIS-FACTORIAL M06 internal marker reporter; actives raise or lower the signal
In short: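 One of many multiplexed endpoints: HepG2 reporter mRNA after 24 h dosing, detected by RT-PCR and capillary electrophoresis fluorescence; gain or loss of signal analysed against DMSO.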

[5] = target: Hepatocyte nuclear factor 6 (Homo sapiens) (UniProt Q9UBC0); assay: ATG_HNF6_CIS: Attagene CIS-FACTORIAL HepG2 Assay for human Hepatocyte Nuclear Factor 6 (HNF6) (AID 2282952); details: HepG2 Attagene cis-factorial HNF6 reporter transcription; actives raise or lower the signal
Chain of Hepatocyte nuclear factor 6 (Homo sapiens) (Q9UBC0 whole entry, looked up): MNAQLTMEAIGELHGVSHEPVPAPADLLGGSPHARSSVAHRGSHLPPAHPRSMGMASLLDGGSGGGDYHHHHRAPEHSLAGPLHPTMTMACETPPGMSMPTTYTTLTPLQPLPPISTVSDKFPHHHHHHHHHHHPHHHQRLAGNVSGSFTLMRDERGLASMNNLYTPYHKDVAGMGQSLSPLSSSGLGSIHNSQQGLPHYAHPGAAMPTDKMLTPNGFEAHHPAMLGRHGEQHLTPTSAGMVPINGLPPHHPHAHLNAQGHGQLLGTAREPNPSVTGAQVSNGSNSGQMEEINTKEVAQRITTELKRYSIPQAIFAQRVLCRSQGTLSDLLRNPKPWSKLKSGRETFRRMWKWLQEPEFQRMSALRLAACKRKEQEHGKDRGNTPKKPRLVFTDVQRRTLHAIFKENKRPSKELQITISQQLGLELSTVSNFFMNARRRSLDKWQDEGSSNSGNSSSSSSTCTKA
In short: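 Endogenous transcription factor activity in human HepG2 liver cells was captured through cis-regulated reporter constructs. After 24 h treatment, reporter mRNA was measured by RT-PCR with capillary electrophoresis, and activity was fitted in both directions relative to DMSO.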

[6] = ATG_MRE_CIS: Attagene CIS-FACTORIAL HepG2 Assay for human Metal Responsive Element (MRE) (AID 2282954); details: HepG2 MRE cis-reporter transcription, Attagene multiplex; actives raise or lower the signal
In short: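 Multiplexed cis-reporter assay in human HepG2 liver cells, 24 h incubation with test chemical. Reporter transcripts measured by RT-PCR and capillary electrophoresis; values from bidirectional curve fitting versus DMSO.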

[7] = target: Paired box protein Pax-6 (Homo sapiens) (UniProt P26367); assay: ATG_Pax6_CIS: Attagene CIS-FACTORIAL HepG2 Assay for human Paired Box 6 (PAX6) (AID 2282956); details: HepG2 CIS-FACTORIAL PAX6 reporter transcription, RNA readout; actives raise or lower the signal
Chain of Paired box protein Pax-6 (Homo sapiens) (P26367 whole entry, looked up): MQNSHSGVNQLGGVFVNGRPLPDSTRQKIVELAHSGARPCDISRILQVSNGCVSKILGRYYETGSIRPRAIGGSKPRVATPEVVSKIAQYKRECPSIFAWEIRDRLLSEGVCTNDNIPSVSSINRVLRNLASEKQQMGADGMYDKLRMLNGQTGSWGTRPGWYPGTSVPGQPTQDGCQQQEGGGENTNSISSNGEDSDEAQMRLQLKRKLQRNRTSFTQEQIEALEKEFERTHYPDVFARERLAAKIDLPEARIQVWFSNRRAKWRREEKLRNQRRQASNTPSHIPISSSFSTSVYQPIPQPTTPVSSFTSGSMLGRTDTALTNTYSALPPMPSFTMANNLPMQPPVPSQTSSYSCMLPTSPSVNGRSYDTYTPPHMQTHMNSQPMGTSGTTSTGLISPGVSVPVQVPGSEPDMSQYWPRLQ
In short: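 Readout: reporter transcript fluorescence after RT-PCR and capillary electrophoresis. Cells: HepG2, transiently transfected with cis-regulated MRTUs. Exposure 24 h. Gain or loss of signal fitted bidirectionally relative to DMSO.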

[8] = ATG_PXRE_CIS: Attagene CIS-FACTORIAL HepG2 Assay for human Pregnane X Receptor Element (PXRE) (AID 2282957); details: HepG2 Attagene CIS-FACTORIAL PXRE reporter, mRNA; actives raise or lower the signal
In short: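 Endogenous transcription factor activity in HepG2 was gauged through induction of reporter mRNA driven by a cis-regulating promoter element, sampled 24 h post-treatment. Activity was fitted in both directions against DMSO negative control.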

[9] = ATG_RORE_CIS: Attagene CIS-FACTORIAL HepG2 Assay for human RAR-related Orphan Receptor Element (RORE) (AID 2282959); details: HepG2 Attagene cis-factorial RORE reporter, mRNA; actives raise or lower the signal
In short: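 HepG2 cells transiently transfected with multiple cis-element reporter transcription units, exposed to chemical for 24 h. Reporter mRNA quantified by RT-PCR, 6-FAM primer-extension labeling, HpaI digestion and capillary electrophoresis; bidirectional fit versus DMSO baseline.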

[10] = target: Transcription factor Sp1 (Homo sapiens) (UniProt P08047); assay: ATG_Sp1_CIS: Attagene CIS-FACTORIAL HepG2 Assay for human Specificity Protein 1 (Sp1) (AID 2282961); details: HepG2 Sp1 cis-reporter transcription, actives raise or lower the signal
Chain of Transcription factor Sp1 (Homo sapiens) (P08047 whole entry, looked up): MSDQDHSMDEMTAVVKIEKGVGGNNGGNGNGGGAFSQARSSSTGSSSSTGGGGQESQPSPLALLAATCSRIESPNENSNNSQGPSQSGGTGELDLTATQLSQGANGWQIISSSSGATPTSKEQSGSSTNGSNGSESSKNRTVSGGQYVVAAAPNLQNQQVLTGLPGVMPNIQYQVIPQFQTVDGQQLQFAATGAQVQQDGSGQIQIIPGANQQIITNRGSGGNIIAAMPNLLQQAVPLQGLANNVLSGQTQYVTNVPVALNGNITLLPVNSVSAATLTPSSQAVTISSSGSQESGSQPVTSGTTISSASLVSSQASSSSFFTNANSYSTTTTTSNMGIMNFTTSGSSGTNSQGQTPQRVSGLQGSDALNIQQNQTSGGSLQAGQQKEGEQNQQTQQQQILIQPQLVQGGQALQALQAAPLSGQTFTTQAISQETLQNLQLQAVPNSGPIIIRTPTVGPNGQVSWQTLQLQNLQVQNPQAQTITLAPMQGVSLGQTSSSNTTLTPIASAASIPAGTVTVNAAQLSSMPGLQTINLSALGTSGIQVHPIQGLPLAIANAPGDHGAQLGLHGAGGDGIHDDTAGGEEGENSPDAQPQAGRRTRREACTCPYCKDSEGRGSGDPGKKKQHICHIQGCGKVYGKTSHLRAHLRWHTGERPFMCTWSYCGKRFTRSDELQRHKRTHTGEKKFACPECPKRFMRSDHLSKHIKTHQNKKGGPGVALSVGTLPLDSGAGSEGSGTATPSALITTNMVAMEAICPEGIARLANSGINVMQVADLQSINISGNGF
In short: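 HepG2 cells transiently transfected with multiple reporter transcription units driven by cis-regulatory elements; Sp1-responsive reporter mRNA measured 24 h after dosing by RT-PCR and capillary electrophoresis fluorescence, fitted bidirectionally against DMSO baseline.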

[11] = ATG_SREBP_CIS: Attagene CIS-FACTORIAL HepG2 Assay for human Sterol Regulatory Element Binding (SREBP) (AID 2282962); details: HepG2 Attagene cis-factorial SREBP reporter, mRNA; actives raise or lower the signal
In short: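 Readout: fluorescent reporter-transcript peaks resolved by capillary electrophoresis after RT-PCR. Cells were human HepG2 carrying transfected cis-promoter reporter constructs, dosed for 24 h. Gain or loss of signal was fitted against DMSO controls.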

[12] = target: Signal transducer and activator of transcription 3 (Homo sapiens) (UniProt P40763); assay: ATG_STAT3_CIS: Attagene CIS-FACTORIAL HepG2 Assay for human Signal Transducer and Activator of Transcription 3 (STAT3) (AID 2282963); details: HepG2, Attagene cis-factorial STAT3 reporter transcription; actives raise or lower the signal
Chain of Signal transducer and activator of transcription 3 (Homo sapiens) (P40763 whole entry, looked up): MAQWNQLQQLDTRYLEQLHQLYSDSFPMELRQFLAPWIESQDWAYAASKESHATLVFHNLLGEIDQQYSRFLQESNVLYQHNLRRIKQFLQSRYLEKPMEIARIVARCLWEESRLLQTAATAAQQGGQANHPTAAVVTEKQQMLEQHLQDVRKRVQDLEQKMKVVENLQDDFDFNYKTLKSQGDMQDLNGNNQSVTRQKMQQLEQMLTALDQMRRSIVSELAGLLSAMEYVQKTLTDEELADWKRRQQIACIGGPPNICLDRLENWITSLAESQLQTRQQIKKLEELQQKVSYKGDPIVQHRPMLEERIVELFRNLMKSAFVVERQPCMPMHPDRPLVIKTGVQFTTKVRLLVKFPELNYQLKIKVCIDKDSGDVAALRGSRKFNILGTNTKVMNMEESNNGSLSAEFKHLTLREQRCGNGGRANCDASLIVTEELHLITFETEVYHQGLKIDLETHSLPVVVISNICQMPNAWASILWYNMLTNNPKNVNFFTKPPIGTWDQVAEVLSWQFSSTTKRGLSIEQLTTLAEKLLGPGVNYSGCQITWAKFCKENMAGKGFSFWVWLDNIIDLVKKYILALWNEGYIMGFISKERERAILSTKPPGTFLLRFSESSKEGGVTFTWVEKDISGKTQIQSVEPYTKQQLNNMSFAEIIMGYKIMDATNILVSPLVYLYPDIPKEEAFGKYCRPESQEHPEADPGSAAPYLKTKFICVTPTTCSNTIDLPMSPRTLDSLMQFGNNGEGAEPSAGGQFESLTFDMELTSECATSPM
In short: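 Cis-factorial format: endogenous transcription factors in HepG2 drive transfected reporter units. After 24 h treatment, reporter RNA was reverse-transcribed, amplified, FAM-labelled and HpaI-digested before CE analysis; activity scored in both directions against DMSO.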

[13] = ATG_TA_CIS: Attagene CIS-FACTORIAL HepG2 Assay for human TA Basal Promoter (AID 2282964); details: HepG2 Attagene CIS-factorial TA basal promoter reporter; actives raise or lower the signal
In short: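 Transient MRTU transfection of HepG2 preceded 24 h compound exposure. Reporter mRNA levels were then read by RT-PCR with capillary electrophoresis, and this background-control endpoint was fitted bidirectionally to DMSO.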

[14] = ATG_TCF_b_cat_CIS: Attagene CIS-FACTORIAL HepG2 Assay for human T-Cell-Factor with beta-catenin (TCF/b-cat) (AID 2282965); details: HepG2 TCF/beta-catenin cis-reporter transcription, actives raise or lower the signal
In short: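 Measured: reporter mRNA in HepG2 transiently transfected with cis-promoter reporter units, 24 h after chemical addition. Fitting was bidirectional, DMSO as negative control.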

[15] = ATG_TAL_CIS: Attagene CIS-FACTORIAL HepG2 Assay for human TAL Basal Promoter (AID 2282966); details: HepG2 Attagene cis-factorial TAL promoter reporter; actives raise or lower the signal;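 note: background control endpoint measuring basal TAL promoter reporter mRNA not a specific factor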
In short: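 Endogenous transcription-factor activity is sensed in HepG2 cells through transfected cis-promoter reporter constructs. After 24 h dosing, reporter transcripts are quantified by RT-PCR and capillary electrophoresis. Gain or loss of signal is fitted relative to DMSO.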

[16] = target: Heat shock factor protein 1 (Homo sapiens) (UniProt Q00613); assay: ATG_HSE_CIS: Attagene CIS-FACTORIAL HepG2 Assay for human Heat Shock Transcription Factor 1 (HSE) (AID 2282953); details: HepG2 HSE cis-reporter, Attagene RNA transcription; actives raise or lower the signal
Chain of Heat shock factor protein 1 (Homo sapiens) (Q00613 whole entry, looked up): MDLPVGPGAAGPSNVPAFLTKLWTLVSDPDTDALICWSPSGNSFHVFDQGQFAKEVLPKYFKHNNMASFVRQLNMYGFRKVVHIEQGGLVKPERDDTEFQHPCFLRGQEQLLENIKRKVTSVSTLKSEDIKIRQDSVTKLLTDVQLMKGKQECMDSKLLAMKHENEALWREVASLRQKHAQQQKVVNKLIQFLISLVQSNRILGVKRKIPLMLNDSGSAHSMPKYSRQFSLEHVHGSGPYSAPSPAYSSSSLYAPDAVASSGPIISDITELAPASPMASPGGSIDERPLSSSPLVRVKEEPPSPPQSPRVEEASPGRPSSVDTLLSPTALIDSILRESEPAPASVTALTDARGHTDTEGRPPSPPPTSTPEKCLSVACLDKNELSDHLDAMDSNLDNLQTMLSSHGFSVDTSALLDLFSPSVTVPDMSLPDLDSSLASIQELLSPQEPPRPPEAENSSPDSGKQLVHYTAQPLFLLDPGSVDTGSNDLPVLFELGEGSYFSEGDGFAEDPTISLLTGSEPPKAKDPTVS
In short: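 Using HepG2 with transfected cis-driven reporter constructs, compound effects on endogenous factor activity are scored as reporter mRNA change at 24 h. Detection: RT-PCR, HpaI digestion, capillary electrophoresis; bidirectional fitting to DMSO.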

[17] = ATG_PBREM_CIS: Attagene CIS-FACTORIAL HepG2 Assay for human Phenobarbital-responsive Enhancer Module (PBREM) (AID 2282955); details: HepG2 PBREM cis-reporter, Attagene multiplexed transcription; actives raise or lower the signal
In short: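 HepG2 cells transiently transfected with multiple cis-regulated reporter transcription units; endogenous factor activity at the PBREM element measured as reporter mRNA 24 h after dosing, via RT-PCR and capillary electrophoresis of fluorescent fragments; bidirectional fitting versus DMSO.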

[18] = ATG_Sox_CIS: Attagene CIS-FACTORIAL HepG2 Assay for human SRY-box transcription factor (SOX) (AID 2282960); details: HepG2 Attagene cis-factorial SOX reporter, mRNA; actives raise or lower the signal
In short: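 HepG2 cells transiently transfected with cis-element-driven multiple reporter transcription units, dosed 24 h; reporter mRNA measured by RT-PCR, FAM labelling, HpaI digestion and capillary electrophoresis. Bidirectional fit versus DMSO baseline.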

[19] = ATG_PPRE_CIS: Attagene CIS-FACTORIAL HepG2 Assay for human Peroxisome Proliferator-activated Response Element (PPRE) (AID 2282958); details: HepG2 PPRE cis-element reporter, Attagene transcription factor profiling; actives raise or lower the signal
In short: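 HepG2 cells transiently transfected with multiplexed cis-element reporter units measure endogenous transcription factor activity. After 24 h compound exposure, reporter mRNA is quantified by RT-PCR, 6-FAM labeling, HpaI digestion and capillary electrophoresis; bidirectional fits are made against DMSO baseline.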

Measured: AC50

CC(C)=CCC/C(C)=C/CO
not listed: [16] | [17] | [18] | [19]
inactive: all other assays above

O=C(OC[C@H]1O[C@@H](OC(=O)c2cc(O)c(O)c(OC(=O)c3cc(O)c(O)c(O)c3)c2)[C@H](OC(=O)c2cc(O)c(O)c(OC(=O)c3cc(O)c(O)c(O)c3)c2)[C@@H](OC(=O)c2cc(O)c(O)c(OC(=O)c3cc(O)c(O)c(O)c3)c2)[C@@H]1OC(=O)c1cc(O)c(O)c(OC(=O)c2cc(O)c(O)c(O)c2)c1)c1cc(O)c(O)c(OC(=O)c2cc(O)c(O)c(O)c2)c1
not listed: [5] | [19]
inactive: all other assays above

Cc1ccc(O)cc1
not listed: [5]
inactive: all other assays above

COC(=O)CC(=O)OC
not listed: [5] | [9] | [18]
inactive: all other assays above

O=c1[nH]c2ccc(S(=O)CCN3CCC(Cc4ccc(F)cc4)CC3)cc2o1 (stereo unspecified)
active: [6] 155 µM | [7] 73 µM | [8] 26.3 µM | [11] 31.2 µM
not listed: [18]
inactive: all other assays above

Cn1c(=O)c2c(ncn2C)n(C)c1=O
not listed: [18] | [19]
inactive: all other assays above

O=C(O)c1cccc(Oc2ccccc2)c1
active: [19] 48.3 µM
not listed: [5] | [18]
inactive: all other assays above

CCCCC(CC)COC(=O)CCCCCCCCC(=O)OCC(CC)CCCC (stereo unspecified)
not listed: [5]
inactive: all other assays above

CCCCCCCCO
active: [14] 20.5 µM
not listed: [5]
inactive: all other assays above

CCc1cc(SCc2sc(-c3ccc(C(F)(F)F)cc3)nc2CN2CCN(c3ccc(OC)cc3)CC2)ccc1OCC(=O)O
active: [2] 14 µM | [16] 18.1 µM | [6] 8.53 µM | [17] 17 µM | [7] 17.5 µM | [19] 0.0329 µM | [9] 11 µM | [11] 0.225 µM | [13] 14.8 µM | [14] 7.72 µM
inactive: [1] | [3] | [4] | [5] | [8] | [18] | [10] | [12] | [15]

CC(=O)c1ccc2c(c1)[C@H](NC(=O)c1ccc(F)cc1)[C@@H](O)C(C)(C)O2
active: [8] 12.4 µM | [19] 1.87 µM
not listed: [5]
inactive: all other assays above

COc1ccc(/C=C/S(=O)(=O)NC(=O)c2ccc(C)cc2Cl)cc1
not listed: [17]
inactive: all other assays above

NC(=O)NO
not listed: [19]
inactive: all other assays above

COc1ccc2sc(C(=O)Nc3nnn[nH]3)c(OC(C)C)c2c1
active: [2] 44.1 µM | [6] 91.1 µM | [7] 129 µM | [19] 12.3 µM | [9] 149 µM | [11] 39.7 µM | [13] 70.7 µM | [15] 130 µM
inactive: all other assays above
